We go through 26 compounds from PubChem BioAssay.

The nature of the experiment: MM1S cell viability effects, profiling panel, calcein-AM fluorescence, 48 h, basal (AID 1165).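 Note: viability of MM1S multiple myeloma cells under basal unstimulated conditions; test concentration not given here.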 As to conditions: higher = more signal.
With `O=C1C2C=CC(C(O)Cc3ccccc3)N(n3cnnc3)C2C(=O)N1Cc1ccccc1` (stereo unspecified), the z-score was -0.304.

Turning to `Cc1ccc(S[C@]2(C(=O)NCCCN(C)C)CC(=O)N(Cc3ccccc3C(F)(F)F)[C@@H]2c2ccc(CO)cc2)cc1`, the z-score is 0.306.

Consider `COc1cc(C(O)C2C=CC3C(=O)NC(=O)C3N2Nc2ccccn2)cc(OC)c1OC` (stereo unspecified), for which the z-score is -0.494.

In the case of `C=CCNC(=O)[C@H]1[C@@H]2C(=O)O[C@@H](c3ccccc3)[C@@H](c3ccccc3)N2[C@@H](c2ccccc2OCCO)[C@]12C(=O)Nc1ccc(C#CCC(C(=O)OC)C(=O)OC)cc12`, the z-score is -3.34.

In the case of `COCCOC(=O)N1C(=O)[C@@]2(c3cc(C#CCNC(N)=O)ccc31)[C@H](C(=O)N1CCN(c3ncccn3)CC1)[C@H]1C(=O)O[C@H](c3ccccc3)[C@H](c3ccccc3)N1[C@@H]2c1ccc(OCCO)cc1`, the z-score was 0.63.

Turning to `CCOC(=O)C[C@H]1[C@H](OC(=O)c2ccc(C(=O)c3ccccc3)cc2)[C@@H](NC(=O)c2ccc3ccccc3c2)c2cc(OCCCO)ccc2N1C(=O)Cc1ccc(OC)cc1`, the z-score is 0.655.

On to `C[C@H]1NC(=O)[C@@]23C(=O)N[C@@H](Cc4ccccc4)C2[C@H](C)[C@@]2(C)O[C@H]2C3/C=C/C/C=C\CNC(=O)[C@@H]2CCCN2C1=O` (stereo partly specified), for which the z-score is -1.6.

Take `C=C(CCCC)/C(=C/C[C@@H](OC(=O)c1ccncc1)c1ccc(OCCO)cc1)c1cc(C(=O)OC)ccc1OC`: the z-score was -0.61.

As to `CN1C(=O)C2C=CC(C(O)c3ccc([N+](=O)[O-])cc3)N(N3CCCCC3)C2C1=O` (stereo unspecified), the z-score was -0.324.

In the case of `CC(C)C(=C=CC[C@H](O)c1ccc(OCCO)cc1)CCO`, the z-score was -3.35.

For `C[C@H]1C2[C@H](Cc3ccccc3)NC(=O)[C@]23C(=O)N[C@H](Cc2ccccc2)C(=O)N2CCC[C@H]2C(=O)NC/C=C\C/C=C/C3[C@@H]2O[C@]12C` (stereo partly specified), the z-score is 0.0625.

As to `CN(C)CCCCCCNC(=O)[C@H]1C[C@H]2C(=O)N[C@@H](CCCCN)C(=O)N2[C@H]1c1cccc(OCCO)c1`, the z-score was -0.371.

With `C=CCC(OC(C)=O)[C@@H]1[C@@H](N(Cc2cc3ccccc3o2)C(=O)c2cccc3ccccc23)c2cc(OCCCO)ccc2N1C(=O)c1ccc(-c2ccccc2)cc1` (stereo partly specified), the z-score is 0.612.

In the case of `COC(=O)[C@@]1(Cc2ccc(OC)cc2)[C@H]2c3cc(C(=O)N4CCCC4)n(Cc4ccc(O)c(OC)c4)c3C[C@H]2CN1C(=O)c1ccccc1`, the z-score is 0.11.

Turning to `COC(=O)[C@@]1(Cc2ccc(OC)cc2)[C@H]2c3cc(C(=O)N4CCCC4)n(Cc4ccc(C)c(F)c4F)c3C[C@H]2CN1C(=O)c1ccccc1`, the z-score is -1.59.

On to `C=CCOC(=O)[C@H]1[C@@H]2C(=O)O[C@@H](c3ccccc3)[C@@H](c3ccccc3)N2[C@@H](c2ccc(OCCOC(=O)[C@@H]3C[C@@H]4C(=O)N[C@@H](CCCCNC(C)=O)C(=O)N4[C@@H]3c3ccc(O)cc3)cc2)[C@]12C(=O)Nc1ccccc12`, for which the z-score was -0.0774.

Take `COC(=O)[C@@]1(Cc2ccc(OC)cc2)[C@H]2c3cc(C(=O)N(C)C)n(Cc4ccc(S(C)(=O)=O)cc4)c3C[C@H]2CN1C(=O)c1ccccc1`: the z-score is 0.636.

As to `CC(C)=CCN[C@H](CO)c1ccccc1`, the z-score is -1.22.

On to `COC(=O)[C@@]1(Cc2ccc(F)cc2)[C@H]2c3cc(C(=O)N4CCCC4)n(Cc4ccc(S(C)(=O)=O)cc4)c3C[C@H]2CN1C(=O)c1ccccc1`, for which the z-score was -1.23.

Regarding `COc1ccc(C#Cc2ccc3c(c2)[C@]2(C(=O)N3)[C@H](C(=O)Nc3nc4ccccc4s3)[C@H]3C(=O)O[C@H](c4ccccc4)[C@H](c4ccccc4)N3[C@@H]2c2ccc(O)cc2)cc1`, the z-score was -0.561.

For the compound `[N-]=[N+]=Nc1ccccc1[C@H]1OC(c2ccc(OCCCO)cc2)=N[C@@]1(CCS(=O)(=O)c1ccccc1)C(N)=O`, the z-score was -0.57.

Consider `CC(C)c1ccc(NN2C(C(O)c3ccc(B(O)O)cc3)C=CC3C(=O)N(c4ccccc4)C(=O)C32)cc1` (stereo unspecified), for which the z-score was -0.571.

With `COC(=O)[C@@]1(Cc2ccc(F)cc2)[C@H]2c3cc(C(=O)N(C)C)n(Cc4ccccc4)c3C[C@H]2CN1C(=O)c1ccccc1`, the z-score was -0.812.

For `[N-]=[N+]=Nc1ccccc1[C@@H]1OC(c2ccc(OCCCO)cc2)=N[C@]1(Cc1ccccc1)C(=O)N1CCOCC1`, the z-score was -3.

For the compound `CN(C)C(=O)[C@]1(Cc2ccccc2N=[N+]=[N-])N=C(c2ccc(OCCCO)cc2)O[C@@H]1c1ccccc1N=[N+]=[N-]`, the z-score is -3.3.

Regarding `CC(C)NC(=O)[C@@]1(c2ccc([N+](=O)[O-])cc2)CC(=O)N(C2CCCCC2)[C@@H]1c1ccc(CO)cc1I`, the z-score was -2.24.
